Screens from PubChem BioAssay.
Only some compounds are listed: those with a hit (about 4.2% of all), similar ones and a draw of the others.
TIM10 inh = inhibits growth of TIM10 yeast strain; S. cerevisiae TIM10 strain growth, BacTiter-Glo luminescence, 24 h; inhibition, % at 10 µM; 330,000 tested, 1.4% active; AID 463195;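 active = inhibition of 40% or more at the single tested concentration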;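 note: wild-type TIM10 isogenic control strain grown at permissive 25 °C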
tim23-1 inh = growth inhibitors of tim23-1 mutant yeast | S. cerevisiae tim23-1 growth, BacTiter-Glo luminescence, 24 h | 330,000 tested, 1.3% active | inhibition, % at 20 µM;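 active = growth inhibition of the mutant yeast at or above 50%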;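 note: temperature-sensitive mutant grown at 25 °C; plate controls were DMSO-treated mutant yeast for no effect and medium wells lacking yeast for full effect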
PfHsp90 set2 = growth inhibition of yeast expressing Plasmodium Hsp90; S. cerevisiae expressing PfHsp90, BacTiter-Glo ATP, 48 h; yeast lacking PDR1 and PDR3 efflux regulators; inhibition, % at 9.4 µM; 310,000 tested, 0.32% active; AID 504621;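 active = every replicate shows inhibition above about 80%, whatever the replicate mean, limit read from the data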;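 note: 0% = DMSO neutral controls and 100% = 20 µM radicicol positive controls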
NALP1 yeast inh = NALP1 inhibition; inhibition, % at 10 µM; 280,000 tested, 0.61% active; S. cerevisiae NALP1/ASC/caspase-1 growth, X-gal OD620, 72 h; in the data active = inhibition mostly above about 24%, no sharp cut-off; inactive = mostly below about 32%
NALP3 yeast inh = blocks the NALP3 inflammasome reconstituted in yeast | 330,000 tested, 0.39% active | inhibition, % at 10 µM | Yeast reconstituted NLRP3/ASC/caspase-1, beta-gal luminescence, 24 h;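 active = inhibition of 50% or more; inactive = inhibition below 50%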;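 note: plate controls were induced DMSO wells for no effect and uninduced yeast grown without galactose for full effect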
tim10-1 inh = inhibits growth of tim10-1 mutant yeast. 330,000 tested, 2.2% active. S. cerevisiae tim10-1 ts strain growth, BacTiter-Glo, 24 h. inhibition, % at 20 µM. AID 463190;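 active = inhibition of at least 40%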;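 note: mutant grown at 25 °C; 0% = DMSO wells with yeast and 100% = wells holding no yeast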
tim10-1 confirm = confirmation of tim10-1 mutant yeast growth inhibitors | S. cerevisiae tim10-1 ts strain growth, BacTiter-Glo, 24 h | shares compounds with tim10-1 inh | 7,400 tested, 56% active | inhibition, % at 20 µM;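 active = inhibition of yeast growth at or above a set limit in either of two repeat tests at 20 µM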;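 note: tim10-1 mutant grown at permissive 25 °C to find synthetic lethal compounds; 0% = DMSO yeast wells and 100% = medium wells without yeast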
The depositor's hits bear a star.

C/C(=N\NS(=O)(=O)c1ccc(C(C)(C)C)cc1)c1ccccc1 was read as TIM10 inh 29, tim23-1 inh 49, PfHsp90 set2 -14, NALP1 yeast inh 20, NALP3 yeast inh -12, tim10-1 inh 42* and tim10-1 confirm 43*.
For COc1cc(/C=N/NC(=O)NC23CC4CC(CC(C4)C2)C3)ccc1O the results were TIM10 inh 18, tim23-1 inh 50, PfHsp90 set2 6, NALP1 yeast inh 10, NALP3 yeast inh -2, tim10-1 inh 51* and tim10-1 confirm 14.
For Cc1ccc(-c2nc(-c3ccccn3)no2)cc1 the results were TIM10 inh 17, tim23-1 inh 39, PfHsp90 set2 55, NALP1 yeast inh 12, NALP3 yeast inh 32, tim10-1 inh 43* and tim10-1 confirm 17.
For O=C(C1CCOCC1)N1CCCC(N2CCN(c3cccc(C(F)(F)F)c3)CC2)C1 (centres undefined) the results were TIM10 inh 8, tim23-1 inh 0, PfHsp90 set2 -117, NALP1 yeast inh 12, NALP3 yeast inh 8 and tim10-1 inh 1.
`C=CCOC(=O)/C(=C\c1ccccc1)NC(=O)c1ccc(C)cc1` gave TIM10 inh 25, tim23-1 inh 21, PfHsp90 set2 3, NALP1 yeast inh 11, NALP3 yeast inh -17, tim10-1 inh 40* and tim10-1 confirm 27.
For CCCn1cc(SCC(=O)Nc2ccc3c(c2)OCO3)c2ccccc21 the results were TIM10 inh 15, tim23-1 inh 29, PfHsp90 set2 -2, NALP1 yeast inh 44, NALP3 yeast inh 28, tim10-1 inh 43* and tim10-1 confirm 21.
Screening O=C(Nc1nc2cc3c(cc2s1)OCO3)C1CC1 returned TIM10 inh 6, tim23-1 inh 5, PfHsp90 set2 9, NALP3 yeast inh 16 and tim10-1 inh 4.
C/C(=N\NC(=O)c1cc2ccccc2cc1O)c1ccccn1 was read as TIM10 inh -22, tim23-1 inh 29, PfHsp90 set2 92*, NALP1 yeast inh 9, NALP3 yeast inh 20, tim10-1 inh 60* and tim10-1 confirm -30.
CCCNC(=O)C(Cc1ccccc1)NC(=O)c1ccc(C(F)(F)F)cc1 (centres undefined) was read as TIM10 inh -4, tim23-1 inh 0, PfHsp90 set2 2, NALP3 yeast inh 10 and tim10-1 inh 5.
For COc1ccc(CSc2nnc(-c3ccncc3)n2C)cc1F the results were TIM10 inh 11, tim23-1 inh 25, PfHsp90 set2 -4, NALP1 yeast inh 8, NALP3 yeast inh 4 and tim10-1 inh 1.
N#Cc1cc([N+](=O)[O-])ccc1NC(=O)COC(=O)C1CCC(=O)N1 (centres undefined) was read as TIM10 inh -7, tim23-1 inh 5, PfHsp90 set2 -2, NALP3 yeast inh 12 and tim10-1 inh -9.
FC(F)(F)c1cccc(NC(=S)NC(c2ccccc2)c2ccccc2)c1 was read as PfHsp90 set2 -21 and NALP1 yeast inh 21.
CCC(=O)NC(c1ccco1)c1cc(Cl)c2cccnc2c1O (centres undefined) was read as TIM10 inh 1, tim23-1 inh 46, PfHsp90 set2 52, NALP1 yeast inh 8, NALP3 yeast inh -25, tim10-1 inh 40 and tim10-1 confirm 28.
For O=c1c2cn[nH]c2nc(SCc2ccccc2F)n1-c1ccc(Br)cc1 the results were TIM10 inh 23, tim23-1 inh 39, PfHsp90 set2 -17, NALP1 yeast inh 27, NALP3 yeast inh 8, tim10-1 inh 42* and tim10-1 confirm 23.
CC(=O)Nc1ccc(OCC(O)Cn2cncn2)cc1 (centres undefined) was read as TIM10 inh -12, tim23-1 inh -10, PfHsp90 set2 -4, NALP1 yeast inh 11, NALP3 yeast inh -3 and tim10-1 inh 0.
CCc1nc(Nc2ccccc2OC)c2oc3ccccc3c2n1 was read as TIM10 inh 16, tim23-1 inh 36, PfHsp90 set2 -15, NALP1 yeast inh 6, NALP3 yeast inh -9, tim10-1 inh 42* and tim10-1 confirm 17.
For CCOC(=O)C(Cc1ccc(O)c([N+](=O)[O-])c1)N1C(=O)c2ccccc2C1=O (centres undefined) the results were PfHsp90 set2 9.
Screening CC(C)C(=O)N[C@H]1CCC2C3CC=C4C[C@@H](O)CC[C@]4(C)C3CC[C@@]21C (some centres undefined) returned TIM10 inh 2, tim23-1 inh 20, PfHsp90 set2 17, NALP3 yeast inh 25 and tim10-1 inh 11.
`C=CC(=O)N1C/C(=C/c2ccccc2)C(=O)/C(=C\c2ccccc2)C1` gave PfHsp90 set2 -18.
COc1ccc(C2=NNC(c3cc(Cl)cc4c3OCOC4)C2)c(O)c1 (centres undefined) was read as TIM10 inh 33, tim23-1 inh 28, NALP1 yeast inh 2, NALP3 yeast inh 19 and tim10-1 inh 28.
For CCCC[n+]1ccn(-c2nc3c([N+](=O)[O-])cccc3n2C)c1 the results were TIM10 inh -8, tim23-1 inh 2, PfHsp90 set2 3, NALP1 yeast inh 3, NALP3 yeast inh 19 and tim10-1 inh -1.
`S=c1[nH]c(-c2ccccc2)cn1/N=C/c1ccccc1Br` gave TIM10 inh 15, tim23-1 inh 25, PfHsp90 set2 -52, NALP1 yeast inh 3, NALP3 yeast inh 19, tim10-1 inh 42* and tim10-1 confirm 11.
For CC[C@]12C(=O)N(C)C[C@H]([C@@H]3C(=O)N(C)C(=O)[C@@H]31)N2C(=O)c1ccc(F)cc1 the results were PfHsp90 set2 13.
For O=C(CSCc1cccc(Br)c1)N/N=C/c1ccc2c(c1)OCO2 the results were TIM10 inh 14, tim23-1 inh 37, PfHsp90 set2 2, NALP1 yeast inh 13, NALP3 yeast inh 23, tim10-1 inh 43* and tim10-1 confirm 36*.
Screening Cc1c(Cl)cccc1NC(=O)c1cccc(OC(F)F)c1 returned TIM10 inh 35, tim23-1 inh 46, PfHsp90 set2 16, NALP1 yeast inh 62, NALP3 yeast inh 26, tim10-1 inh 47* and tim10-1 confirm 48*.
For CC(=O)OC[C@]12CC[C@H]3[C@@](C)(CC[C@H]4C(C)(C)CCC[C@]34C)[C@@H]1C[C@H](C1=CC(=O)O[C@@H]1OC(C)=O)O2 the results were TIM10 inh 15, tim23-1 inh 32, NALP3 yeast inh 19 and tim10-1 inh 31.
For Cn1cc(SCC(=O)Nc2ccc3c(c2)OCO3)c2ccccc21 the results were TIM10 inh 4, tim23-1 inh 26, PfHsp90 set2 -41, NALP1 yeast inh 0, NALP3 yeast inh 10 and tim10-1 inh 25.
